Shn3 inh set2 = reduction of Shn3 3'UTR firefly luciferase signal, primary screen, Schnurri-3 inhibitor project, cell-based, Clone20 osteoblasts, set 2. inhibition, % at 12.5 µM. Clone20 osteoblast Shn3 3'UTR firefly luciferase, 24 h. 360,000 tested, 0.52% active;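 active = mean inhibition of at least 75% with every replicate also reaching 75%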;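 note: 0% = median of neutral control wells and 100% = pilot-screen positive control compound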
PAX8 inh HTS = inhibitors of PAX8-driven TPO luciferase reporter, primary screen, RMG-I cells, single concentration | SteadyGlo, 24 h | inhibition, % at 12.6 µM | 360,000 tested, 1.2% active | AID 652154, 2013;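 active = mean replicate inhibition at least 60% with every replicate also reaching 60%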;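 note: luciferase light reporting Pax8 driven TPO promoter activity; plate controls were median of neutral control wells for no effect and mitoxantrone controls for full effect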
EBV LMP1 NFkB = EBV LMP1-driven NF-kappaB luciferase reporter inhibitors, primary screen, cell-based, luminescence, single point | LMP1-induced NF-kappaB luciferase reporter cells | inhibition, % at 12.5 µM | 350,000 tested, 0.69% active; in the data active = inhibition above about 41%;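 note: 0% = neutral control wells and 100% = reference inhibitor control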
aSyn UTR inh = MLPCN primary screen, SNCA 5' untranslated region; inhibition, % (tested at 7.5 µM); 300,000 tested, 0.82% active; alpha-synuclein 5'UTR reporter, inhibitor activity; in the data active = inhibition above about 60%;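 note: H4 neuroglioblastoma cells stably carrying SNCA 5'UTR luciferase fusion; 0% = DMSO wells and 100% = positive control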
TRPM1 prom inh = inhibitors of MITF-dependent TRPM1 promoter reporter, primary screen, cell-based, SK-MEL-5, single point, luciferase; SK-MEL-5 TRPM1 promoter luciferase, 24 h; inhibition, % at 12.5 µM; 330,000 tested, 0.83% active;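 active = mean inhibition across replicates of 60% or more, whatever share of single replicates reaches that level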
Active calls of the source: *; ? = inconclusive; nt = no result shown. Most compounds without a hit are left out; they make up all but 2.1% or so of the library.

SMILES | Shn3 inh set2 | PAX8 inh HTS | EBV LMP1 NFkB | aSyn UTR inh | TRPM1 prom inh
CC(=O)Nc1nc(NC(=O)/C=C/c2ccccc2)n(-c2ccccc2)n1 | 37 | 13 | 13 | 79* | 14
C[C@H]1COC(=O)[C@H](CC(=O)OC(C)(C)C)C/C=C\C[C@H](CC(=O)N(CCO)Cc2ccccc2)C(=O)N1 | -3 | -1 | 0 | nt | 0
COc1ccc2cc(-c3cc(C(=O)O)c4ccccc4n3)ccc2c1 | 66 | 36 | 66* | 78* | 28
O=C(Nc1ccc2c(c1)OCO2)NC1(C(F)(F)F)Oc2ccccc2O1 | -8 | nt | -8 | -96 | -7
Cc1ccc(NC(=O)c2ccc([N+](=O)[O-])o2)cc1S(=O)(=O)N1CCOCC1 | 60 | 84* | -53 | -24 | 84*
Cc1cccc(NC(=O)[C@H](NC(=O)[C@@H]2Cc3ccccc3CN2)c2ccccc2)c1 | -21 | -12 | 4 | -38 | 5
C[C@@H]1CCCCO[C@H](CN(C)Cc2ccc(Cl)c(Cl)c2)[C@@H](C)CN([C@@H](C)CO)C(=O)c2cc(NS(=O)(=O)c3ccc(Cl)cc3)ccc2O1 | nt | 80* | nt | nt | nt
Cc1ccc2[nH]c(-c3cccc(F)c3)cc(=O)c2c1 | -33 | 9 | -7 | 81* | 7
COc1cccc(NC(=O)CSc2nc3c(sc4ccccc43)c(=O)n2CCN(C)C)c1 | -17 | 1 | 1 | -13 | -11
CCOc1ccc(C2NCCc3cc(OC)c(OC)cc32)cc1OC (configuration not stated) | 2 | -12 | 0 | -9 | -3
COc1ccc(CN(C)C[C@@H]2OCCCC[C@H](C)Oc3ccc(NS(=O)(=O)c4ccc(Cl)cc4)cc3C(=O)N([C@H](C)CO)C[C@H]2C)cc1 | nt | 35 | nt | nt | nt
Cc1ccc(S(=O)(=O)N(C)C[C@H]2Oc3ccc(NC(=O)Nc4ccc(C(F)(F)F)cc4)cc3CC(=O)N([C@@H](C)CO)C[C@H]2C)cc1 | nt | 99* | nt | nt | nt
C[C@H]1CCCCO[C@@H](CN(C)Cc2ccc(C(=O)O)cc2)[C@@H](C)CN([C@@H](C)CO)C(=O)c2cc(NS(=O)(=O)c3ccc(Cl)cc3)ccc2O1 | nt | 87* | nt | nt | nt
CC(C)CNC(=O)C1(C)CCCN1C(=O)c1csnn1 (configuration not stated) | 0 | -3 | nt | nt | nt
CN(C)c1ccc(C=Cc2ccnc3c(O)cccc23)cc1 | ? | 48 | ? | nt | nt
Cn1c(SCC(=O)c2ccccc2)nnc1-c1ccccn1 | -130 | 90* | -27 | -128 | -42
Cc1cc(C)cc(NC(=O)c2ccc([N+](=O)[O-])o2)c1 | 35 | 75* | -26 | -31 | 65*
COC1=C(c2ccccc2)C(=O)c2ccccc2C1=O | -33 | 11 | 2 | -31 | 75*
O=C(Nc1ccc(S(=O)(=O)N2CCCC2)cc1)Nc1ccc(F)cc1F | 14 | 1 | -8 | -4 | -1
C/C(=N\NC(=O)c1nnn(-c2nonc2N)c1CSc1ccccc1)c1ccc2c(c1)OCO2 | 1 | 4 | -7 | -1 | 7
Cc1ccc(CNC(=O)COC(=O)Cc2ccc(-c3ccccc3)cc2)cc1 | 0 | 19 | 6 | 9 | -1
CCOc1ccc(-n2c(-c3ccccc3)c[n+]3c2CCC3)cc1 | 84* | 82* | 7 | -13 | 33
C[C@@H]1CN([C@@H](C)CO)C(=O)Cc2cc(NS(=O)(=O)c3ccccc3)ccc2O[C@@H]1CN(C)C(=O)Nc1cccc2ccccc12 | nt | 73* | nt | nt | nt
Cc1ccc(NC2=C/C(=N\S(=O)(=O)c3cccs3)c3ccccc3C2=O)c(C)c1 | 98* | nt | 95* | 118* | 105*
CCCNC(=O)c1cc2c(c(-c3cccc(-c4ccc(F)cc4)c3)n1)[C@H](CCO)N(S(=O)C(C)(C)C)C2 (some centres not stated) | -9 | 36 | nt | nt | nt
SMILES | Shn3 inh set2 | PAX8 inh HTS | EBV LMP1 NFkB | aSyn UTR inh | TRPM1 prom inh
CC(C)COc1ccc(C(=O)N/C(=C/c2cccc([N+](=O)[O-])c2)C(=O)O)cc1 | -32 | -3 | 4 | -19 | -7
Cc1cc(C2=NNC(=NC3CC3)SC2)c(C)n1Cc1ccco1 | 38 | 6 | 79* | nt | 91*
CCCC(=O)NC(c1ccco1)c1cc([N+](=O)[O-])c2cccnc2c1O (configuration not stated) | 1 | 14 | -3 | -15 | -4
CN1C(=O)c2cc(NC(=O)c3cccs3)ccc2OC[C@@H]2O[C@H](CC(=O)NCC(F)(F)F)CC[C@@H]21 | nt | -5 | nt | nt | nt
Cc1cccc(NC(=O)Nc2c(C)n(C)n(-c3ccccc3)c2=O)c1C | 16 | 0 | 49* | 0 | 14
O=C(Nc1cccc(-c2csc(Nc3ccc(Cl)cc3)n2)c1)c1cc([N+](=O)[O-])cc(C(F)(F)F)c1 | 62 | 79* | -19 | -72 | -1
COc1ccc(-c2nc(Cn3c(SCc4ccc(C)cc4)nc4ccncc43)c(C)o2)cc1OC | 14 | -78 | -9 | -59 | nt
Cc1ccc(/C=C2\SC(=S)N(CCCC(=O)Nc3ccc(O)cc3)C2=O)cc1 | 17 | 42 | 39 | 104* | 23
O=C(/C=C/c1cccc(Cl)c1)c1ccc([N+](=O)[O-])o1 | 95* | 103* | -19 | 91* | 98*
COc1ccc(C2=Nn3c(nnc3-c3ccccc3C(F)(F)F)SC2)cc1OC1CCOC1 (configuration not stated) | 4 | 23 | 12 | nt | 5
CCOC(=O)/C(=C\c1ccccc1)C(=O)c1cc(C(C)=O)c(Nc2ccccc2)s1 | 98* | nt | 53* | -29 | 56
C=CCn1c(SCC(=O)c2ccc(CNC(C)=O)o2)nc2ccccc2c1=O | -19 | nt | 82* | -23 | 7
CC12CCC(C(=O)NNc3ccccc3)(C(=O)C1=O)C2(C)C (configuration not stated) | -3 | -4 | -12 | -24 | 11
Cc1cc(C)n(-c2nc3ccccc3c(=O)n2OCC(=O)OCc2ccccc2)n1 | 72 | nt | 23 | 62* | 16
C=CCN(c1ccc(C(=O)NC(C)C)cc1)S(C)(=O)=O | -14 | nt | 3 | 9 | 9
O=C(C1=C[C@H](c2ccccc2)C[C@H](OCCCCO)O1)N1CCN(Cc2ccccc2)CC1 | -4 | 13 | -1 | -20 | 9
